Experimental data from article PMC4336329 (PLoS ONE, 2015).
The whole screen tested about 310,000 compounds, of which about 14,000 (4.5%) showed an effect of 50% or more. Effects have a minus sign here. The list comes from a sample in which strong results are over-represented; it also holds similar structures and randomly drawn compounds.

What follows are molecules tested against human ether-à-go-go-related gene (hERG) potassium channel (human, UniProt Q12809) (assay: primary screen, population patch clamp on CHO cells stably expressing hERG; higher = less effect of the substance).
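Also: peak tail current of the secondary pulse compared with the same well before compound.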

Sequence of human ether-à-go-go-related gene (hERG) potassium channel (Q12809 whole entry, looked up): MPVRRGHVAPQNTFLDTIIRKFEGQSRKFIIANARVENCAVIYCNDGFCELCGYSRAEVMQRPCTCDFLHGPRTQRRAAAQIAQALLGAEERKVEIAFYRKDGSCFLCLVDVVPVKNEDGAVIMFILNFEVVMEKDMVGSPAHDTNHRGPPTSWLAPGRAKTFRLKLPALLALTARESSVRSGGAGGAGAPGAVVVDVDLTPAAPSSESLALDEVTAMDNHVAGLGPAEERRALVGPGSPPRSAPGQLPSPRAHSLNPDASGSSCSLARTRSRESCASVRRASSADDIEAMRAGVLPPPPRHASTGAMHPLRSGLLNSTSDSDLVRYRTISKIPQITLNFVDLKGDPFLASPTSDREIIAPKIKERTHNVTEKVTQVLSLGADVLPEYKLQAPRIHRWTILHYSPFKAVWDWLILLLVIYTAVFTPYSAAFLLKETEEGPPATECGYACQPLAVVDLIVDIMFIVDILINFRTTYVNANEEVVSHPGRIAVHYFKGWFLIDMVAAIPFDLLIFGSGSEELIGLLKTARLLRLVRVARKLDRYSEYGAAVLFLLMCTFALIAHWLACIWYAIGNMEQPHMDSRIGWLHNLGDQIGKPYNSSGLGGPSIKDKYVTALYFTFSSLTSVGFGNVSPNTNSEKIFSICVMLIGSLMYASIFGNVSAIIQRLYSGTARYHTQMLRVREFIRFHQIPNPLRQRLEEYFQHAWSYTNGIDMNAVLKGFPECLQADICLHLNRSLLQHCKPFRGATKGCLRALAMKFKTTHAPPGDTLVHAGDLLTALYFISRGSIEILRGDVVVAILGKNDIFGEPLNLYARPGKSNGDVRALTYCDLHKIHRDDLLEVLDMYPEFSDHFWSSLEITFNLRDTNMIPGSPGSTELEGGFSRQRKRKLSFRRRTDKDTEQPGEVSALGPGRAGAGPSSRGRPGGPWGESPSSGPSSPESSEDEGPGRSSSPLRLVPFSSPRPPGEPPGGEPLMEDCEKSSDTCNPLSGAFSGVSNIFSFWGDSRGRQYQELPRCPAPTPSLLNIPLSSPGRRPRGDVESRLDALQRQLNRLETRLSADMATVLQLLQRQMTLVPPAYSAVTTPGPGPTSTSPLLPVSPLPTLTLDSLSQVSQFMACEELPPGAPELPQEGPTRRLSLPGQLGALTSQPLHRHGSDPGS

Row | Compound | hERG current change (%, negative = inhibition) at 10uM [%]
1 | O=C(N/N=C\c1ccco1)Nc1cccc(Cl)c1 | -5.83
2 | COCCCn1c(N)c(C(=O)NCc2ccco2)c2nc3ccccc3nc21 | 4.53
3 | COc1ccccc1NS(=O)(=O)c1ccc2oc(SC)nc2c1 | 2.84
4 | O=C(NC1CCN(Cc2ccccc2)CC1)c1ccccc1F | -23.7
5 | CC1CCCCN1CCNC(=O)C1CCN(S(=O)(=O)c2cccc3nsnc23)CC1 (centres unmarked) | 2.44
6 | COCCn1c(=NC(=O)CN2C(=O)CCC2=O)sc2cc(S(N)(=O)=O)ccc21 | -9.48
7 | CCOC(=O)C1(CCCc2ccccc2)CCN(Cc2cnn(C)c2)CC1 | -71.6
8 | O=[N+]([O-])c1ccc(S(=O)(=O)NCCN2CCOCC2)cc1 | 11.2
9 | C[C@@]12CCC=C[C@H]1[C@H](c1ccc(C(F)(F)F)cc1)N(Cc1ccccc1)C2=O | 12.2
10 | O=C(NCCN1CCCC1)c1ccc(CS(=O)(=O)c2c(Cl)cccc2Cl)o1 | -45.5
11 | Cl.O=C(CCN1CCc2ccccc2C1)c1ccc2c(c1)OCCO2 | -32.2
12 | Cc1cc2c(=O)n(Cc3ccco3)c(SCC(=O)NCc3ccco3)nc2s1 | -35.8
13 | Cc1ccc(CN2CCN(Cc3cn(C)nc3C)CC2CCO)o1 (centres unmarked) | 12.4
14 | COCCCNC(=O)c1c(N)n(-c2ccc(S(N)(=O)=O)cc2)c2nc3ccccc3nc12 | 0.473
15 | O=[N+]([O-])c1nn(-c2ccccc2)n(O)c1=NC1CCN(Cc2ccccc2)CC1 | -58.1
16 | CCOc1ccc(/C=N/N(C)c2ccccc2)cc1OC | 15.8
17 | CC(NCc1ccc2c(c1)OCO2)c1ccccc1.Cl (centres unmarked) | 10.4
18 | Cc1cc(NC(=O)C23CCC(C)(C(=O)O2)C3(C)C)no1 (centres unmarked) | 12
19 | O=C(COc1ncnc2ccccc12)Nc1cccc([N+](=O)[O-])c1 | -2.61
20 | COc1cccc(NC(=O)c2ccc(CN3CCN(c4ccccc4)CC3)cc2)c1 | -48.8
21 | CC(=O)c1ccc(S(=O)(=O)NCC(=O)N2CCN(C/C=C/c3ccccc3)CC2)cc1 | -38.7

Row | Compound | hERG current change (%, negative = inhibition) at 10uM [%]
22 | Cc1nc2ccccc2n1CCOc1ccccc1 | 6.17
23 | CN1CC(C(=O)c2cccs2)C(c2ccc(Cl)cc2)C1 (centres unmarked) | -49.2
24 | CN1CCC(CO)(Cc2ccccc2)CC1 | 16.2
25 | O=C1NC2(CCc3ccccc3C2)C(=O)N1CCOc1cccc(Cl)c1 (centres unmarked) | -51.1
26 | N#CCC(=O)N1CCn2c1nc1ccccc12 | 17.2
27 | COc1cccc2c3c(c(C)nc12)CCN3c1ccccc1 | -54.6
28 | Cc1cc2cc(CN(CCN(C)C)C(=S)NCc3ccco3)c(=O)[nH]c2cc1C | -43.8
29 | CSc1ncc(C(=O)Nc2cccc(C)c2C)c(C)n1 | 9.56
30 | Cc1cccc(-n2nc([N+](=O)[O-])c(=NC3CCN(Cc4ccccc4)CC3)n2O)c1 | -66.8
31 | CCOC(=O)c1sc(NC(=O)CCN2CCCCCC2)c(C(=O)OCC)c1C | -24.7
32 | COc1ccc(CCN2CC(C(=O)NCc3ccc(F)cc3)CC2=O)cc1OC (centres unmarked) | 2.45
33 | Cc1cc(C)c(NC(=O)CCCN2CCOCC2)c(C)c1 | 13.1
34 | Cc1c(CN(C)C(=O)/C=C/c2ccc([N+](=O)[O-])cc2)cnn1C | -69.6
35 | N#C/C(=N\Nc1ccccc1[N+](=O)[O-])C(=N)N1CCCCC1 | 33.8
36 | COc1ccc(-c2nnc(SCCC(=O)O)n2C)cc1OC | -6.37
37 | Fc1ccc(CN2CCN(c3ccc(Cl)cc3)CC2)cc1 | -13.6
38 | COc1ccc(NC(=O)C2CCN(C(=O)[C@@H]3Cc4ccccc4CN3)CC2)cc1 | -38.2
39 | CN1CCN(C(=O)C2CCC(=O)N(CCc3cccc(F)c3)C2)CC1 (centres unmarked) | 12.3
40 | O=C(NC1CC2CCCC(C1)N2C(=O)NCc1ccccc1)C1CC1 (centres unmarked) | 4.22
41 | COC(=O)c1ccc([C@H]2CC(=O)O2)cc1 | 1.35
42 | O=C(Nc1ccc(N2CCOCC2)cc1)c1ccc(-c2ccccc2[N+](=O)[O-])o1 | 15.9

Row | Compound | hERG current change (%, negative = inhibition) at 10uM [%]
43 | O=C(O)c1cccnc1Nc1ccc(Cl)cc1 | 25
44 | O=C(CCn1c(=O)oc2ccccc21)NCCN1CCOCC1 | -2.83
45 | CCOC(=O)C1(S(=O)(=O)c2ccc(Cl)cc2)CCN(Cc2ccc(Cl)cc2)CC1 | 14.7
46 | CN(C)S(=O)(=O)c1cccc(C(=O)Nc2ccc3c(c2)CCC3)c1 | -21.9
47 | CC(NC(=O)COC(=O)c1cc([N+](=O)[O-])ccc1N1CCOCC1)c1ccc(F)cc1 (centres unmarked) | -56.8
48 | CCCN1CCC(NCc2cn(C)nc2-c2ccc(Oc3ccccc3)cc2)CC1 | -66.1
49 | COc1ccc(OCCN2CCN(C(=O)c3ccc(OC(F)F)c(OC)c3)CC2)cc1 | -72.6
50 | CS(=O)(=O)O.Cc1cccc2c1Sc1ccc(Cl)cc1CC2N1CCNCC1.O (centres unmarked) | 5.75
51 | CSc1nnc(NC(=O)c2cccc(S(=O)(=O)N3CCOCC3)c2)s1 | -5
52 | CCOc1ccccc1CN1C2CCC1CC(c1ccc(C)cc1)C2 (centres unmarked) | -60.9
53 | Cc1ccc(C(=O)N/C(=C\c2ccco2)C(=O)N2CCOCC2)cc1C | 11
54 | CN(Cc1cn(Cc2ccccc2)nc1-c1ccc2c(c1)OCO2)Cc1nccn1C | -32.7
55 | C/C(N)=C(/C#N)C(=O)CSc1nc2cc(Cl)ccc2c(=O)n1Cc1ccco1 | 16.8
56 | O=C(NC1CCN(Cc2ccc(Cl)cc2Cl)CC1)c1ccccc1 | -53.9
57 | COc1ccc(OC)c(NC(=O)C(=O)NNC(=O)c2cccs2)c1 | 10.9
58 | CCOc1ccc(N2C(=O)CC(N)C2=O)cc1 (centres unmarked) | 1.65
59 | CN(C)S(=O)(=O)c1ccc(NC(=O)CN2CCN(c3ccccn3)CC2)cc1 | 13.9
60 | O=C(CN1C(=O)c2ccccc2C1=O)Nc1cccc(S(=O)(=O)Nc2ccccc2Cl)c1 | 19.9
61 | COC(=O)c1c(NC(=O)/C=C/c2ccco2)sc2c1CCC2 | 17.6
62 | O=C(CN1CCN(CC(=O)Nc2ccccn2)CC1)Nc1ccccn1 | -36
63 | O=[N+]([O-])c1ccc(N2CCN(c3ccccc3F)CC2)c(S(=O)(=O)N2CCOCC2)c1 | -5.12

Row | Compound | hERG current change (%, negative = inhibition) at 10uM [%]
64 | Cc1cccc(-n2cc(CN3CCN(C(=O)c4ncn[nH]4)CC3)c(-c3cccc(F)c3)n2)c1 | -16.5
65 | O=C(c1ccccc1)c1ccc(NCCCn2ccnc2)c([N+](=O)[O-])c1 | -81.3
66 | CC(C)(C)c1ccc(C(=O)Oc2ccc3c(c2)OCC3=O)cc1 | 2.55
67 | Cc1c(CCN)ccc2c1[nH]c1ccccc12 | 0.0766
68 | CCCN1CCC(=NNC(=O)c2ccc(Br)o2)CC1 | -7.22
69 | Cc1nc2ccccn2c1C(=O)N/N=C/c1ccc([N+](=O)[O-])cc1 | 2.88
70 | CSCc1ccc(C(=O)NC(C)c2ccc(-n3ccnc3)cc2)cc1 (centres unmarked) | -56
71 | CCOC(=O)N1CCc2c(sc(NC(=O)Cc3ccccc3)c2C(=O)c2ccc(OC)cc2)C1 | 13.7
72 | O=C(NCc1nnc(SCC(=O)N2CCCC2)o1)c1ccco1 | -7.2
73 | CC(=O)c1cccc(NC(=O)C(C)N(C)CC(=O)Nc2ccc(Cl)cc2)c1 (centres unmarked) | -5.14
74 | CC(C)c1nnc(NC(=O)c2cnccn2)s1 | 16.2
75 | O=C(c1ccc2c(c1)OCO2)N1CCN(c2ccc(F)cc2)CC1 | -30.4
76 | CC(C)(C)c1ccc(OC(=O)c2ccc3snnc3c2)cc1 | 20.4
77 | COc1cccc(C(=O)NC2CC3CCCC(C2)N3CC(=O)Nc2ccccc2)c1.Cl (centres unmarked) | -54.4
78 | CC(OC(=O)CCc1nc2ccccc2c(=O)[nH]1)C(=O)c1ccc(C(C)(C)C)cc1 (centres unmarked) | -12.3
79 | Cc1ccc(-n2nc3c(c2NC(=O)c2ccc(OC(C)C)cc2)CS(=O)C3)cc1 (centres unmarked) | -12.8
80 | Cc1cc(C)n(-c2nnc(N3CCN(c4ccccc4)CC3)nn2)n1 | -16
81 | O=C1CCCN1CCCNC(=S)Nc1ccc(Cl)cc1Cl | -65.5
82 | CCN(C(=O)COC(=O)c1ccc(Cl)cc1N)C1CCCCC1 | -9.34
83 | COc1ccc(NC(=O)C2CCCN2C(=O)NC2CCCCC2)cc1 (centres unmarked) | -2.82
